Data from PubChem BioAssay AID504815 (NMMLSC, 2011).
Potency and affinity values are given separately. Values without a mark were called inactive.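 Rule for the calls: active = compounds with a tight curve fit, inhibition span over 25% and half-maximal concentration below 10 µM; inactive = the rest.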

These compounds were tested against Beta-adrenergic receptor kinase 1 (Homo sapiens) (UniProt P25098) (assay: Concentration-response of GRK2 aptamer binding blockers, biochemical bead flow cytometry, cherry pick 2 (AID 504815)). Details: biotinylated GRK2 beads, FAM-aptamer displacement; series mostly up to 33 µM; aptamer binding inhibition: at the top concentration.
Beta-adrenergic receptor kinase 1 (Homo sapiens), sequence (P25098 whole entry, looked up): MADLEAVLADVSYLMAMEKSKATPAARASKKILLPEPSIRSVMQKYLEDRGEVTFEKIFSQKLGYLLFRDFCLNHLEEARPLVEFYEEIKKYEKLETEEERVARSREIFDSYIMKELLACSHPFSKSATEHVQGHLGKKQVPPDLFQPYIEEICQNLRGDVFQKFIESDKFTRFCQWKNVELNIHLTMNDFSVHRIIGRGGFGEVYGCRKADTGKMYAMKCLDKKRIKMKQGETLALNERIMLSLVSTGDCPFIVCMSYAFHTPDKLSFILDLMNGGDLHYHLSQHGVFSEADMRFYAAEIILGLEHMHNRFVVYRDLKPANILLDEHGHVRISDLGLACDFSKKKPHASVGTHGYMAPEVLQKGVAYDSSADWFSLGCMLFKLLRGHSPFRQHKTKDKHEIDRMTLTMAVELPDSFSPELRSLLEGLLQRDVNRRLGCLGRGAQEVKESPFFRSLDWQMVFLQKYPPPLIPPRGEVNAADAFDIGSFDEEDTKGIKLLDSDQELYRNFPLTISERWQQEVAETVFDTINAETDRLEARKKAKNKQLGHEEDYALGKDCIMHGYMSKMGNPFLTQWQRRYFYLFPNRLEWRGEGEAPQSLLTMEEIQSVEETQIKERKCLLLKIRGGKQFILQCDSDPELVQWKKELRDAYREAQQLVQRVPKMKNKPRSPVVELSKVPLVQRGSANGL

| SMILES | aptamer binding inhibition |
| --- | --- |
| Cc1ccccc1NC(=O)CCS(=O)(=O)c1ccc(Br)cc1 | 41.5% |
| CCOc1ccc(NC(=O)CCS(=O)(=O)c2ccc(Br)cc2)cc1 | 67.8% |
| O=C(CCS(=O)(=O)c1ccc(Br)cc1)Nc1cc(F)ccc1F | 66.9% |
| COC(=O)c1ccc(NC(=O)CCS(=O)(=O)c2ccc(Br)cc2)cc1 | 72.6% |
| COc1ccc([N+](=O)[O-])cc1NC(=O)CCS(=O)(=O)c1ccc(Br)cc1 | 47.6% |
| CCN(CC)c1ccc(NC(=O)CCS(=O)(=O)c2ccc(Br)cc2)c(C)c1 | 58.8% |
| C#CCSc1nc2sc3c(c2c(=O)n1C)CCC3 | 83.5% |
| COc1ccc(Cl)cc1NC(=O)CCS(=O)(=O)c1ccc(Br)cc1 | 92.7% |
| O=C(CCS(=O)(=O)c1ccc(Br)cc1)NCc1ccc(F)cc1 | 79.2% |
| CCc1ccccc1NC(=O)CCS(=O)(=O)c1ccc(Br)cc1 | 54.1% |
| CCc1ccccc1NC(=O)CCS(=O)(=O)c1ccc(OC)cc1 | 51.4% |
| O=C(CCS(=O)(=O)c1ccc(Br)cc1)NCc1cccs1 | 84.7% |
| O=C(CCS(=O)(=O)c1ccc(Br)cc1)NCCc1ccc(Cl)cc1 | 56.4% |
| COc1ccc(-c2csc3nc(-c4ccc(C)cc4)oc(=O)c23)cc1OC | 76.8% |
| O=C(CCS(=O)(=O)c1ccc(Br)cc1)NCCc1ccccc1 | 66.6% |
| O=C(CCS(=O)(=O)c1ccc(Br)cc1)Nc1ccc(Br)cc1F | 69.3% |
| COc1ccc(CNC(=O)CCS(=O)(=O)c2ccc(Br)cc2)cc1 | 70.9% |
| O=C(CCS(=O)(=O)c1ccc(Br)cc1)NCc1ccco1 | 66.6% |
| CCOc1ccccc1NC(=O)CCS(=O)(=O)c1ccc(Br)cc1 | 93.7% |
| O=C(CCS(=O)(=O)c1ccc(Br)cc1)NC1CCCC1 | 60% |
